Experimental data taken from PubChem BioAssay (NCATS).
Records with an inconclusive call do not appear. Calls of active or inactive are those of the source. Calls follow the shape of the dose curve; as a rule, active = well fitted inhibition curve with a large enough effect; inconclusive = small, poorly fitted or top-dose-only effect; inactive = no such curve, though single readings can be large or run the other way.

Target: Cytochrome P450 2C19 (Homo sapiens) (UniProt P33261)
Test: qHTS Assay for Inhibitors and Substrates of Cytochrome P450 2C19 (AID 899); also: nearly all actives have a fitted effect of over 60% in size
Outline: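 Luminescent read-out of luciferin formed from Luciferin-H EGE (10uM, equal to KM). Enzyme 5nM in 50mM KPO4; compound added, 10 min at 37C, then NADPH regenerating system for 60 min at 37C. Full inhibition defined by 57uM ketoconazole.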
Potency is read from the fitted curve at half-maximal effect.

Sequence of Cytochrome P450 2C19 (Homo sapiens) (P33261 whole entry, looked up): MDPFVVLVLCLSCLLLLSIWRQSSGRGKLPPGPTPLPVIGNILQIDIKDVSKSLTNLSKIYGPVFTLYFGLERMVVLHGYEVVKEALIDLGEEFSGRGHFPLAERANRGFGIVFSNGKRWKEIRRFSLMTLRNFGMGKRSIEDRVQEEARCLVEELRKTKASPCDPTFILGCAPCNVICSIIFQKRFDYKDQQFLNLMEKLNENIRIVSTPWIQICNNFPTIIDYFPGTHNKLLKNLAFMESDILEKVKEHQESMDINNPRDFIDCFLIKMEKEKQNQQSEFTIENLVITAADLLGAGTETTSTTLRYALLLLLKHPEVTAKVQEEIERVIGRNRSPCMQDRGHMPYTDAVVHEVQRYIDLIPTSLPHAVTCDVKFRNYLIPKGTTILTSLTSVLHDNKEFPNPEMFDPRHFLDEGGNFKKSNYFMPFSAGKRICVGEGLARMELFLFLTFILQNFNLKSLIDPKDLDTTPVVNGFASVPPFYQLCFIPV

FC(F)(F)c1ccccc1-c1nccc(NCc2cccs2)n1
Potency: 2000 nM (active)

CN(C)c1ccc(-c2cc(Nc3ccc(F)cc3)ncn2)cc1
Potency: 2000 nM (active)

Cc1ccccc1-c1cc(Nc2ccccc2)ncn1
Potency: 3160 nM (active)

CN1CCN(c2ncc3ncc(=O)n(CCC#N)c3n2)CC1
Potency: inactive

Cc1ccccc1-c1cc(NCc2ccccc2)ncn1
Potency: 3160 nM (active)

COc1ccc(-n2c(=O)c(-c3cccs3)nc3cnc(N(C)C)nc32)cc1
Potency: inactive

COc1ccc(CNc2ncnc3ccc(-c4cccc(NS(C)(=O)=O)c4)cc23)c(OC)c1
Potency: 2510 nM (active)

COc1cccc(-c2cncnc2NC2CCNCC2)c1
Potency: inactive
